Test results published in the supplement of paper PMC11732987, “Enantioselective OTUD7B fragment discovery through chemoproteomics screening and high-throughput optimisation” (Communications Chemistry, 2025).

Experiments:
Experiment in all cases: log2 ratio of Biotin-Ahx-Ub-VS probe labelling (fragment/DMSO); higher = less target engagement (more negative = stronger competition), active = hit call of the paper (q ≤ 0.05, log2 ratio ≤ -1)
Conditions in all cases: compound concentration: 200 uM; treatment time: 3 h
OTUD6B = target: T1, OTUD6B (UniProt Q8N6M0)
T1 sequence (whole entry): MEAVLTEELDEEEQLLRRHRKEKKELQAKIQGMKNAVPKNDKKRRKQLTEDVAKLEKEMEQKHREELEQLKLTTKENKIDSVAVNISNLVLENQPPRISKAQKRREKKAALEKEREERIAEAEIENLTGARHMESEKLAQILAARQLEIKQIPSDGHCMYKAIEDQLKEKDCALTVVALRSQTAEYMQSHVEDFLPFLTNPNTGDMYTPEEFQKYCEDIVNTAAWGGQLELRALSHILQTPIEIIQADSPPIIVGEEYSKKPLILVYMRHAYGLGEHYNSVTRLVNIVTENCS
Summary of the method: (§1)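 HEK293T lysate (495 µg per sample, in Tris/CHAPS/IGEPAL buffer with protease inhibitors) was treated in triplicate with fragment at 200 µM or with DMSO for 3 h. It was then treated with Biotin-Ahx-Ub-VS (0.5 µM final) for 1 h. Labelled DUBs were NeutrAvidin-enriched, digested with LysC and trypsin, and run by diaPASEF LC-MS/MS. Spectronaut label-free quantities were global-median-normalised. Values are average log2 ratios fragment/DMSO by unpaired t-test, using proteins with ≥2 unique peptides.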

OTUD7B = target: T2, OTUD7B (UniProt Q6GQQ9)
T2 sequence (whole entry): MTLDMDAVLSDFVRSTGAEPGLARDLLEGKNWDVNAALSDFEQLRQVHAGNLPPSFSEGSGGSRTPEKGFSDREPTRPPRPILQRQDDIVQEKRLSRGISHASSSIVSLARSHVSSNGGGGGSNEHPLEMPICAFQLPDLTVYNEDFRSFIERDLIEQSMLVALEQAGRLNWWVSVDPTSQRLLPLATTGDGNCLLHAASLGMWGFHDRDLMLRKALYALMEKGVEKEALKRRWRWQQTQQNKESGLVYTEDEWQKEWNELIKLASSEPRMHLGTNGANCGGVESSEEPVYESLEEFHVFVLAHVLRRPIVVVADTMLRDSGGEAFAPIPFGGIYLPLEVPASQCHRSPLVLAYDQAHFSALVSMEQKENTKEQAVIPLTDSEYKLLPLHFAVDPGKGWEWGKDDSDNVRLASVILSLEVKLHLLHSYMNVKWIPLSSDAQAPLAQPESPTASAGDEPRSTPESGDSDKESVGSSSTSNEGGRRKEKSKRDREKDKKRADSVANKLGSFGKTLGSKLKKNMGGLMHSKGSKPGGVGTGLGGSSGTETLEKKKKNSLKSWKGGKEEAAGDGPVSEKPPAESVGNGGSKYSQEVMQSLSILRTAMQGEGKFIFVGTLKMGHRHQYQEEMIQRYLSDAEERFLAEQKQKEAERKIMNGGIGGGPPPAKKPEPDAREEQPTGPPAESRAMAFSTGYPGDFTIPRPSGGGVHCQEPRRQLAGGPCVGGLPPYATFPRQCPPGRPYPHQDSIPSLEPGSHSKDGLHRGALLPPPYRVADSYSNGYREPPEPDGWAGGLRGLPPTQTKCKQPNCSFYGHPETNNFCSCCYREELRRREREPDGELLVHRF
Summary of the method: as §1

PRPF8 = PRPF8 (UniProt Q6P2Q9)
Summary of the method: as §1

PSMD7 = target: T3, PSMD7 (UniProt P51665)
T3 sequence (whole entry): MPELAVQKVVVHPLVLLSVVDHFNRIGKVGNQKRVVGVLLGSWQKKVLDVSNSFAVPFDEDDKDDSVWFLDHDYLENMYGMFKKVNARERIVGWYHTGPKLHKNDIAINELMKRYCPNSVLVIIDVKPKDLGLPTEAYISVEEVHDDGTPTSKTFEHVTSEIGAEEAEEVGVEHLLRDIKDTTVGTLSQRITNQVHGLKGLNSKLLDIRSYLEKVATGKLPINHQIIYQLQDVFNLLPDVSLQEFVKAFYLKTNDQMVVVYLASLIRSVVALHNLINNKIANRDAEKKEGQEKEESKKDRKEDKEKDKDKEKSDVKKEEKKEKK
Summary of the method: as §1

UCHL1 = UCHL1 (UniProt P09936)
Chain of UCHL1 (P09936 whole entry, looked up): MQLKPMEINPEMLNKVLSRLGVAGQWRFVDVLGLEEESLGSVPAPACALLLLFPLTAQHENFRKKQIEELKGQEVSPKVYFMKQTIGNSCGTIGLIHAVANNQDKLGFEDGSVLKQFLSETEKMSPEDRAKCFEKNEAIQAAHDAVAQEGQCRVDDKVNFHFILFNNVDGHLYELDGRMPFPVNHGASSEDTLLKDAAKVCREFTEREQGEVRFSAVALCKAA
Summary of the method: as §1

UCHL3 = target: T4, UCHL3 (UniProt P15374)
T4 sequence (whole entry): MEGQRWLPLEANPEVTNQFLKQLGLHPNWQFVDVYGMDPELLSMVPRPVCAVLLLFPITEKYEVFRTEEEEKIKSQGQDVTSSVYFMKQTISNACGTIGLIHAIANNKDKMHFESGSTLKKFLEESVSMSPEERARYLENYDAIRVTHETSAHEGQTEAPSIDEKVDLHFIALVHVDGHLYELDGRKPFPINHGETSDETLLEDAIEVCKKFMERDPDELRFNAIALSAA
Summary of the method: as §1

UCHL5 = target: T5, UCHL5 (UniProt Q9Y5K5)
T5 sequence (whole entry): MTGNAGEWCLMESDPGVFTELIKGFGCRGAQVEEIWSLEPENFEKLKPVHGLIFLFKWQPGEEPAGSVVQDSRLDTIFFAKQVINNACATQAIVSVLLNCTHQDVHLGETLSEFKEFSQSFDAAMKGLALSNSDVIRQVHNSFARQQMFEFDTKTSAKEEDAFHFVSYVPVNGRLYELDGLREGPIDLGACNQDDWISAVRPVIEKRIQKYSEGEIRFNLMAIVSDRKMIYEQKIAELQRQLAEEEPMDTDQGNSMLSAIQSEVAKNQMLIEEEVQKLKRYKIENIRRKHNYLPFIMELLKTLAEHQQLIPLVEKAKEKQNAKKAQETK
Summary of the method: as §1

USP10 = USP10 (UniProt Q14694)
Chain of USP10 (Q14694 whole entry): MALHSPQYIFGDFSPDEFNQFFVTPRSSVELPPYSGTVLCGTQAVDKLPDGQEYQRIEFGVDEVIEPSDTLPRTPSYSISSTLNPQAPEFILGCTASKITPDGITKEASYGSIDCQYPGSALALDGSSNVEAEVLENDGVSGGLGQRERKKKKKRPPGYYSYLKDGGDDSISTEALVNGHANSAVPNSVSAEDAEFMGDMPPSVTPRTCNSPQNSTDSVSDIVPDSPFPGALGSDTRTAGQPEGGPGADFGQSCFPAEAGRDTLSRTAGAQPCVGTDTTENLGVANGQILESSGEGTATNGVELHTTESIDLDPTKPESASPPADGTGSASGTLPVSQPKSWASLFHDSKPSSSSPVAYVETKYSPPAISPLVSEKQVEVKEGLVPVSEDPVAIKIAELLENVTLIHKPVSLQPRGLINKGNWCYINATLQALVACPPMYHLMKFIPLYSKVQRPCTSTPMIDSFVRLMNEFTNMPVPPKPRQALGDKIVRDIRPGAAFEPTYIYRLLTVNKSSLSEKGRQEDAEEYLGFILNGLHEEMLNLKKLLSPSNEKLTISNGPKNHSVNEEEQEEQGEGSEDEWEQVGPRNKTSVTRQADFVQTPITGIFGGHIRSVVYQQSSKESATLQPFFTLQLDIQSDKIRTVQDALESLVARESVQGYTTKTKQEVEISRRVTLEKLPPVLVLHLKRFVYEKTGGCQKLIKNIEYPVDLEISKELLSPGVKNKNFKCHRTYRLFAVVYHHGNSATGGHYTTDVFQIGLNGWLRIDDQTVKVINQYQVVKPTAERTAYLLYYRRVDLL
Summary of the method: as §1

USP15 = target: T6, USP15 (UniProt Q9Y4E8)
T6 sequence (whole entry): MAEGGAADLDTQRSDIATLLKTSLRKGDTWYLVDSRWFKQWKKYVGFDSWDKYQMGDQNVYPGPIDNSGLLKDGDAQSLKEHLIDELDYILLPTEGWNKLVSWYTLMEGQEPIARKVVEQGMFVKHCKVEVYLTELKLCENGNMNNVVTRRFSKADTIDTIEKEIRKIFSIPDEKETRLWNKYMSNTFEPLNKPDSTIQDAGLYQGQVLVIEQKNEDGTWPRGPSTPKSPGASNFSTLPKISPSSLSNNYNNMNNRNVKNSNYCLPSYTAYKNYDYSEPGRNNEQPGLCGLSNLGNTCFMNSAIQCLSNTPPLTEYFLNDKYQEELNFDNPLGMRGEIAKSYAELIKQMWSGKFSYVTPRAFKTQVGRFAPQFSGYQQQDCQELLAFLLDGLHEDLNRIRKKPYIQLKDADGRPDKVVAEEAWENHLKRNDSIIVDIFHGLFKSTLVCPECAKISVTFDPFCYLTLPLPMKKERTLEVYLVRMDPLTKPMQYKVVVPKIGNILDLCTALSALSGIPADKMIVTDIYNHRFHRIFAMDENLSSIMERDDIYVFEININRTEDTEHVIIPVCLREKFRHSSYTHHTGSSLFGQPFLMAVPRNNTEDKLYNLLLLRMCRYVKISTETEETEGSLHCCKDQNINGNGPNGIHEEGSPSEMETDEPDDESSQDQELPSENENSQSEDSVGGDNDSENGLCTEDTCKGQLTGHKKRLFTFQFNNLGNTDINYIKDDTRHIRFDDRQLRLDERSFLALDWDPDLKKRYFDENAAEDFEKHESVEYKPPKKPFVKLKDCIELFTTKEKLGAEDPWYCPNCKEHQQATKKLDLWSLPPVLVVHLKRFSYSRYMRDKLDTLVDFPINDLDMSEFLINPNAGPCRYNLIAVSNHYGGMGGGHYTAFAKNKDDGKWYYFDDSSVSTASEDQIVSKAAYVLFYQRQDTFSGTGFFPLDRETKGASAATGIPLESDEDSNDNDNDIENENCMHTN
Summary of the method: as §1

USP16 = USP16 (UniProt Q9Y5T5)
Chain of USP16 (Q9Y5T5 whole entry, looked up): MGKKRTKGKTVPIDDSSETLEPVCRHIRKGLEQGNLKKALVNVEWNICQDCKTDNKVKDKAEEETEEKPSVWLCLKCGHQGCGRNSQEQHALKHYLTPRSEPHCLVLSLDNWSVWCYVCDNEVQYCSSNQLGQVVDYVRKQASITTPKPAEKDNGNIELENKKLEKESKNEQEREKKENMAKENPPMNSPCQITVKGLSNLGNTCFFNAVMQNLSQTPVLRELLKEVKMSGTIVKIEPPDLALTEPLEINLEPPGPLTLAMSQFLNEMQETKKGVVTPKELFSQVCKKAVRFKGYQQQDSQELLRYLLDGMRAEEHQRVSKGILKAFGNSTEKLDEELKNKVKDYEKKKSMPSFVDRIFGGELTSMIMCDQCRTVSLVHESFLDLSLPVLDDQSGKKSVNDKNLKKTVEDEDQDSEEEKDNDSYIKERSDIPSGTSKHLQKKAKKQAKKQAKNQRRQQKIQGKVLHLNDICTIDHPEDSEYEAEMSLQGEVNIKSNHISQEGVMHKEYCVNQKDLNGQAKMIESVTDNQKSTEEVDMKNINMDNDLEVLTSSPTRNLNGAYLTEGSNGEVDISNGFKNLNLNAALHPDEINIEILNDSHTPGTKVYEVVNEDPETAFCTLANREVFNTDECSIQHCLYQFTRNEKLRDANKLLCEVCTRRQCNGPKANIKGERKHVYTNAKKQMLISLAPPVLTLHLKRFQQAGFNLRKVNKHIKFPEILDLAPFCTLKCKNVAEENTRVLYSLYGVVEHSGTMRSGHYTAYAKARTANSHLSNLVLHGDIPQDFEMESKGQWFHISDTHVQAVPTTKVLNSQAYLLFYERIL
Summary of the method: as §1

Measured: log2 ratio of Biotin-Ahx-Ub-VS probe labelling

CC(NC(=O)CCl)c1csc(-c2ccccc2)n1.Cl (stereo not given)
active: OTUD7B -1.07 | UCHL1 -1.3 | USP16 -1.03
inactive: OTUD6B -0.597 | PRPF8 -0.0372 | PSMD7 -0.175 | UCHL3 -0.457 | UCHL5 -0.71 | USP10 -0.126 | USP15 -0.386
